Publication PMC4336329 (PLoS ONE, 2015)
Screen size: about 310,000 compounds; about 14,000 (4.5%) showed an effect of 50% or more. Effects have a minus sign here. The full list was thinned out, with strong results kept by preference.

target: human ether-à-go-go-related gene (hERG) potassium channel (human, UniProt Q12809); experiment: primary screen, population patch clamp on CHO cells stably expressing hERG; higher = less effect of the substance
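Note: peak tail current of the secondary pulse compared with the same well before compound.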

Chain of human ether-à-go-go-related gene (hERG) potassium channel (Q12809 whole entry, looked up): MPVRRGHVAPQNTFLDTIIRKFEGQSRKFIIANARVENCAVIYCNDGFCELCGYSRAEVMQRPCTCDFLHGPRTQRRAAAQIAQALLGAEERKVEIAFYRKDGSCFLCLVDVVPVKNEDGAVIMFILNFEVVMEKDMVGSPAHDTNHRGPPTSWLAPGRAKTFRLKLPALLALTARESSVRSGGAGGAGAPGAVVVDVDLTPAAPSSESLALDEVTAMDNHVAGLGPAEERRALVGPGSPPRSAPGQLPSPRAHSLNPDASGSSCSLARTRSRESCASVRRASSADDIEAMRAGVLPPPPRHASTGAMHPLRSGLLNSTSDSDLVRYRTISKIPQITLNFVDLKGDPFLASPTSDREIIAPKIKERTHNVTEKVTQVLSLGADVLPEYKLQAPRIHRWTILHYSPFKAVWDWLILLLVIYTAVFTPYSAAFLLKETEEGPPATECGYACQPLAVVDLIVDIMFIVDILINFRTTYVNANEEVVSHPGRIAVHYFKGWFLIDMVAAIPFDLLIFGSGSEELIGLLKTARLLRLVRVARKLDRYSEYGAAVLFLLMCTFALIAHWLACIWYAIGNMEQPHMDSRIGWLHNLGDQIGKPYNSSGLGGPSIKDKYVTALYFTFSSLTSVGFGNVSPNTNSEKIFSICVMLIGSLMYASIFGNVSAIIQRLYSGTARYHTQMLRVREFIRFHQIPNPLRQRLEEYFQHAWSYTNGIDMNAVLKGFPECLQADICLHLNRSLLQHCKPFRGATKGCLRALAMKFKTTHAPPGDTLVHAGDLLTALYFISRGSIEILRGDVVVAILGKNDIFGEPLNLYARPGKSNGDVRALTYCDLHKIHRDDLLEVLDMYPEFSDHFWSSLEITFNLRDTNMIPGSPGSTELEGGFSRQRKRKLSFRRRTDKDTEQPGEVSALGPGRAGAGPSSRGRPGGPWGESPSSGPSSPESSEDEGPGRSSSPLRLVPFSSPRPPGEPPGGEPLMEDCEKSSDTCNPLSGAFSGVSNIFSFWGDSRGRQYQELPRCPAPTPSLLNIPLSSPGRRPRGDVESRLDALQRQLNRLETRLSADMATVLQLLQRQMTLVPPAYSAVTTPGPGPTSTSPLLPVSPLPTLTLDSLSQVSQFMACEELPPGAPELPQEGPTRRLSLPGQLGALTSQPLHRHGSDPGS

Going from `Cc1cccc(-c2cc3nc(C)c(C)c(NCCCn4ccnc4)n3n2)c1` to `Cc1cccc(-c2cc3nc(C)cc(NCCCn4ccnc4)n3n2)c1`, the “hERG current change (%, negative = inhibition) at 10uM” value rises from -68.9% to -59.3%.

First: Cc1cc(NCCCn2ccnc2)n2nc(-c3ccc(Cl)cc3)cc2n1
Second: Cc1cc(-c2ccccc2)nc2cc(C(=O)NCCCn3ccnc3)nn12
The “hERG current change (%, negative = inhibition) at 10uM” value of the first is lower: -74.6% for the first, -22.2% for the second.

First: Cc1cccc(-c2cc3nc(C)cc(C)n3n2)c1
Second: Cc1cccc(-c2cc3nc(C)cc(NCCCN(C)C)n3n2)c1
The “hERG current change (%, negative = inhibition) at 10uM” value of the first is higher: 2.6% for the first, -38.1% for the second.

First: CCc1cc2c(=O)[nH]c(Cc3ccc(OC)cc3)nc2s1
Second: COc1ccc(OC)c(S(=O)(=O)n2cnc3ccccc32)c1
The “hERG current change (%, negative = inhibition) at 10uM” value of the first is higher: 2.16% for the first, -5.26% for the second.

Going from `O=C(Nc1ccccc1)C(Cc1cccs1)c1nn[nH]n1` (stereo not drawn) to `O=C(NCc1cccnc1)c1cn(-c2ccccc2)nc1-c1cccs1`, the “hERG current change (%, negative = inhibition) at 10uM” value falls from -0.965% to -32%.

Going from `O=C(CNc1cccc(S(=O)(=O)N2CCOCC2)c1)Nc1ccc(C(F)(F)F)cc1` to `O=C(Cc1ccccc1)NC(NCCCN1CCOCC1)(C(F)(F)F)C(F)(F)F`, the “hERG current change (%, negative = inhibition) at 10uM” value rises from -44.2% to 5.2%.

First: O=C(O)c1cccc(Cn2c(Cl)c(/C=N/NC(=O)c3ccccc3O)sc2=O)c1
Second: O=C(CCCc1ccccc1)N1CCc2ccccc21
The “hERG current change (%, negative = inhibition) at 10uM” value of the first is higher: 12.6% for the first, 10.1% for the second.

Going from `Cc1cc(C)n2cc(CSc3nnnn3C)nc2n1` to `Cc1cc(C)n2cc(CSc3nncn3C)nc2n1`, the “hERG current change (%, negative = inhibition) at 10uM” value rises from 2.06% to 17.2%.

Going from `Cc1cccc2nc(CSc3nnnn3-c3ccccc3)cn12` to `Cc1cc(C)n2cc(CSc3nnnn3-c3ccccc3)nc2n1`, the “hERG current change (%, negative = inhibition) at 10uM” value falls from -41.5% to -56.3%.

First: Cc1cc(C)n2cc(CSc3nnnn3-c3ccccc3C)nc2n1
Second: CCc1nnc(SCc2cn3c(C)cc(C)nc3n2)n1N
The “hERG current change (%, negative = inhibition) at 10uM” value of the first is lower: -58.3% for the first, 13.5% for the second.

Compared with `Cc1c(N=Cc2ccc(-c3ccc(Cl)cc3)o2)c(=O)n(-c2ccccc2)n1C`, `O=C(NC1CCN(Cc2ccc(Cl)cc2)CC1)c1cn(-c2ccccc2)nc1-c1cccnc1` is lower in “hERG current change (%, negative = inhibition) at 10uM” value: -15.3% for the first, -75.1% for the second.

Going from `Cc1cc(C)nc(OC(C(=O)O)C(OCC(C)C)(c2ccccc2)c2ccccc2)n1` (stereo not drawn) to `O=C(NCc1cccnc1)c1cn(-c2ccccc2)nc1-c1ccccc1`, the “hERG current change (%, negative = inhibition) at 10uM” value falls from 17.8% to -24.3%.

Going from `Cc1[nH]c2c(C(F)(F)F)cccc2c1CCN.Cl` to `Cc1cccc(CS(=O)(=O)c2ncc(CO)n2C)c1`, the “hERG current change (%, negative = inhibition) at 10uM” value rises from -1.49% to 16%.

Compared with `CCOc1ccc(C(=O)Nc2cccc3nsnc23)cc1[N+](=O)[O-]`, `CCCCCCCC(=O)NNC(=O)c1ccc([N+](=O)[O-])cc1` is lower in “hERG current change (%, negative = inhibition) at 10uM” value: 5.23% for the first, -20.6% for the second.

First: OCC1(CC2CCCCO2)CCN(C/C=C/c2ccccc2)CC1 (stereo not drawn)
Second: OCC1(CCc2ccccc2)CCN(C/C=C/c2ccccc2)CC1
The “hERG current change (%, negative = inhibition) at 10uM” value of the first is higher: -46% for the first, -80.9% for the second.

First: C/C=C(\C)CN1CCCC(CO)(Cc2ccccc2)C1 (stereo not drawn)
Second: OCC1(CCc2ccccc2)CCCN(C/C=C/c2ccccc2)C1 (stereo not drawn)
The “hERG current change (%, negative = inhibition) at 10uM” value of the first is higher: 10.4% for the first, -73.5% for the second.

Compared with `O=C(CCC(F)(F)F)N1CCCC(CO)(CCc2ccccc2)C1` (stereo not drawn), `O=S(=O)(Cc1ccccc1)N1CCN(C/C=C/c2ccccc2)CC1` is higher in “hERG current change (%, negative = inhibition) at 10uM” value: -13.5% for the first, -5.88% for the second.

Going from `CC1(C)CC2(CCO1)OC(=O)CC2C(=O)Nc1cccc2ccccc12` (stereo not drawn) to `Cc1cccc(C(=O)OCC(=O)c2ccc(CC(=O)N3CCOCC3)s2)c1C`, the “hERG current change (%, negative = inhibition) at 10uM” value falls from 12% to -52.4%.

First: Cn1cccc1/C=C1\SC(=S)N(CC(=O)O)C1=O
Second: O=C(O)c1cn(-c2ccccc2)nc1-c1cccnc1
The “hERG current change (%, negative = inhibition) at 10uM” value of the first is higher: 1.83% for the first, -1.94% for the second.

Going from `CCCCc1cc2ccccc2c(OCCN(C)C)n1.Cl` to `CN(C)CCOc1ncnc2c1oc1ccccc12`, the “hERG current change (%, negative = inhibition) at 10uM” value rises from -61.9% to -13.5%.

Going from `Cc1cc(C)c(S(=O)(=O)c2ccccc2C)c(OCCN(C)C)n1` to `Cc1ccc(C(=O)OCC(=O)c2ccc(CC(=O)N3CCOCC3)s2)cc1C`, the “hERG current change (%, negative = inhibition) at 10uM” value falls from -20.2% to -31.2%.

Compared with `Nc1cc(C(=O)OCC(=O)c2ccc(CC(=O)N3CCOCC3)s2)ccc1Cl`, `O=C(COC(=O)c1cn(-c2ccccc2)nc1-c1cccnc1)NC1CC1` is higher in “hERG current change (%, negative = inhibition) at 10uM” value: -27.8% for the first, -0.964% for the second.

Compared with `O=C(NCc1ccncc1)c1cn(-c2ccccc2)nc1-c1cccnc1`, `NC(=O)c1cn(-c2ccccc2)nc1-c1cccnc1` is higher in “hERG current change (%, negative = inhibition) at 10uM” value: -62% for the first, -1.67% for the second.

First: O=C(NC1CCN(Cc2ccccc2)CC1)c1cn(-c2ccccc2)nc1-c1cccnc1
Second: COC(=O)c1cn(-c2ccccc2)nc1-c1cccnc1
The “hERG current change (%, negative = inhibition) at 10uM” value of the first is lower: -68% for the first, -28.5% for the second.
